Screening results (PubChem BioAssay)
PrPC surface inh = reduces human prion protein on the cell surface | 0.43% of 370,000 active | P04156 | inhibition, % at 13.8 µM | cell surface PrPC, TR-FRET read-out; in the data active = inhibition above about 24%; note: 0% = median of the test wells and 100% = reference compound wells
SARS 3CLpro inh = SARS-CoV 3CLpro protease inhibition; inhibition, % at 6 µM; P0C6X7; recombinant SARS-CoV 3CLpro, quenched FRET peptide cleavage; 0.14% of 290,000 active; in the data active = inhibition above about 12%
FBA Mtb inh = Mtb fructose-bisphosphate aldolase inhibition. P9WQA3. purified M. tuberculosis FBA, fluorescence read-out. inhibition, % at 1 µM. 2.3% of 360,000 active. AID 588726;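 note: 0% = vehicle and 100% = reference inhibitor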
Target sequence (P9WQA3 whole entry, looked up): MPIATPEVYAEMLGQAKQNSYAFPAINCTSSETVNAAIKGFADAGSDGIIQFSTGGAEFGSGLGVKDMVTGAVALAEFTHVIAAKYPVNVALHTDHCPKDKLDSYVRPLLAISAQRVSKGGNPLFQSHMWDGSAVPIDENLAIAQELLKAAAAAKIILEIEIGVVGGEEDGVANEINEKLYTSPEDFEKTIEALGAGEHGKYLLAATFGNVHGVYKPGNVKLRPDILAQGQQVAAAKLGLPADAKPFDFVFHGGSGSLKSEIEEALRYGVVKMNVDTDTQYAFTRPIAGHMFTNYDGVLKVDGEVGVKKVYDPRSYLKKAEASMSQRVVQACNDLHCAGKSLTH
Vc quorum ag = inducers of Vibrio cholerae quorum light production without autoinducers; V. cholerae BH1578 lux reporter, luminescence, 6 h; activation, % at 18.7 µM; 0.16% of 350,000 active; in the data active = activation mostly above about 9.7%, no sharp cut-off
GDH-TPI counter-1 = GDH-TPI coupled enzyme inhibition counter-screen; GDH-TPI coupled enzyme counterscreen, NADH absorbance; inhibition, % at 4.8 µM; 1.2% of 360,000 active; AID 588335; in the data active = inhibition above about 30%;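 note: 0% = DMSO wells and 100% = wells lacking the enzyme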
Mtb FBA inh conf = confirmation of M. tuberculosis fructose-bisphosphate aldolase inhibitors; shares compounds with FBA Mtb inh; purified M. tuberculosis FBA, fluorescence read-out; inhibition, % at 1 µM; 78% of 5,600 active; AID 651616;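 note: 0% = vehicle wells and 100% = reference inhibitor wells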
GDH-TPI counter-2 = GDH-TPI inhibition counter-screen for FBA inhibitors. shares compounds with FBA Mtb inh. GDH-TPI coupled enzyme counterscreen, fluorescence. inhibition, % at 1 µM. 81% of 5,600 active; in the data active = inhibition above about 10%
* hit, by the source's call; i = inactive; . = not tested or not shown; + = active, no number. Most compounds without a hit are left out; they make up all but 3.9% or so of the library. Cut-off read from the data, not from the text of the source, unless noted: active = inhibition above about 27%; inactive = the rest.

SMILES	PrPC surface inh	SARS 3CLpro inh	FBA Mtb inh	Vc quorum ag	GDH-TPI counter-1	Mtb FBA inh conf	GDH-TPI counter-2
Cn1c(=O)c2[nH]c(SCC(=O)N3CCN(c4cccc(C(F)(F)F)c4)CC3)nc2n(C)c1=O	0	.	.	.	.	.	.
CCCCS(=O)(=O)NCC1CCN(C(=O)C(=O)c2cc3ccccc3o2)CC1	-11	.	.	.	.	.	.
O=C(Nc1ccc([N+](=O)[O-])cc1)C1COc2ccccc2O1 (centres undefined)	0	-3	0	-1	14	.	.
CCCCn1c(-c2ccc(F)c(F)c2)nc2cc3[nH]c(=O)c(C(C)C)nc3cc21	0	-1	52*	-1	17	113*	92*
Cc1cc(OC(=O)N(C)C)nc2c1c(C)nn2C	3	1	9	i	1	.	.
Cc1ccc(-c2cc(C(=O)NCc3ccccn3)c3ccccc3n2)cc1C	-16	1	46*	.	11	136*	94*
COc1ccc2oc(C(=O)NC3CCCCC3)c(C)c2c1	11	-7	28*	i	7	41*	27*
O=C(CSc1nc(-c2ccco2)cc(C(F)(F)F)n1)NCCCN1CCOCC1	0	-4	2	i	15	.	.
Cc1cc(=O)oc2cc(OCC(=O)N3CCN(C(=O)C4COc5ccccc5O4)CC3)ccc12 (centres undefined)	-4	9	35*	6	16	+	+
Cc1ccc(S(=O)(=O)Nc2nc(C)c(C(=O)NN)s2)cc1	-5	5	6	0	30	.	.
NC(=O)c1nsc(C(=O)N(c2ccccc2F)C(C(=O)NCc2ccc(F)cc2)c2ccc(O)cc2)c1N (centres undefined)	7	3	35*	1	2	145*	107*
O=c1c2c(nc3c(-c4ccc(Cl)cc4)c[nH]n13)CCCC2	2	-5	17	0	17	.	.
CCOc1ccc(-c2cn3ccccc3n2)cc1	0	1	44*	0	4	116*	69*
O=C(CN1CCN(C(=O)C2CCN(C(=O)/C=C/c3ccccc3)CC2)CC1)Nc1ccccc1Cl	-7	.	4	-2	4	.	.
Cc1ccc(-c2nnc3c(C(F)(F)F)nc4ccccc4n23)cc1	3	7	60*	-1	-1	+	+
Cc1csc(SCC(=O)N(C)CC(=O)Nc2ccc(F)cc2)n1	.	-5	28*	-1	-6	29*	13*
CCN(CC)C(=O)Cn1cc(S(=O)(=O)CC(=O)NC2CCCCC2)c2ccccc21	3	2	33*	0	-10	99*	83*
COC(=O)c1cccc(NC(=O)C(C)(C)C)c1	-5	5	36*	1	8	+	+
COc1ccc2oc(=O)c(C(=O)n3ccc(C)n3)cc2c1	-13	1	40*	-1	16	78*	54*
Cc1cc(C)n2nc(N)nc2n1	-4	.	1	i	5	.	.
CC(=O)c1ccc(NC(=O)c2ccccc2-c2ccccc2C(=O)O)cc1	-4	-2	0	0	4	.	.
Cc1cc(=O)oc2cc(NC(=O)C(C)N3C(=O)C4CCCCC4C3=O)ccc12 (centres undefined)	-9	.	85*	i	25	65*	35*
CC(=O)Nc1ccc(-c2cc(C(=O)O)c3ccccc3n2)cc1	2	4	56*	0	13	+	195*
CCOc1ccc(-c2cc3cc(OC)c(OC)cc3c(C)n2)cc1	-11	0	28*	-1	2	60*	43*
CN(C)S(=O)(=O)c1cccc(NC(=S)NNC(=O)c2cc3ccccc3cc2O)c1	-3	.	-1	6	19	.	.
SMILES	PrPC surface inh	SARS 3CLpro inh	FBA Mtb inh	Vc quorum ag	GDH-TPI counter-1	Mtb FBA inh conf	GDH-TPI counter-2
Cc1c(OC(C)C(=O)NCC(O)c2ccccc2)ccc2c3c(c(=O)oc12)CCCC3 (centres undefined)	-1	0	48*	-1	21	+	197*
Nc1[nH]ncc1-c1ccccc1	9	5	-4	0	-2	.	.
C[C@@H]1CN([C@@H](C)CO)C(=O)CCCn2cc(nn2)CO[C@H]1CN(C)C(=O)Nc1ccc(F)cc1	-5	.	.	.	.	.	.
Cc1ccc(S(=O)(=O)N2[C@H](c3cccc(Cl)c3)CC(=O)[C@@H]3CN(S(=O)(=O)c4ccccc4C)[C@H](c4ccc(Cl)cc4)C[C@@H]32)cc1	2	.	-1	i	13	.	.
COc1cc(OC)cc(-c2c(C#Cc3ccsc3)c3cc(-c4ccc(C(N)=O)cc4)ccc3n2C)c1	5	.	32*	-11	3	36*	16*
CCS(=O)(=O)N1Cc2ccccc2CC1C(=O)NCC12CC3CC(CC(C3)C1)C2 (centres undefined)	1	0	2	0	4	.	.
COc1ccc(-c2nc3ccc(C)cn3c2Cc2ccsc2)cc1OC	-4	.	52*	.	.	116*	73*
CCOc1ccc2[nH]c3c(NCCC(C)C)ncnc3c2c1	7	4	49*	i	0	6	-6
COc1ccc(NC(=O)C(C/C=C(/C)Cl)C(C)=O)cc1 (centres undefined)	2	-1	-1	i	9	.	.
N#Cc1ccccc1CSCCNC(=O)Cc1c(F)cccc1Cl	-1	2	-3	i	-3	.	.
CN1CCSc2ccc(C(=O)Nc3ccc(Cl)cc3)cc21	-4	1	33*	2	13	13	3
CCCc1nc(N2CCOCC2)c(C#N)c2c1CCCC2	-2	3	30*	i	17	168*	141*
Cc1ccc(N(CC(=O)N(C)Cc2ccccc2)S(C)(=O)=O)cc1C	-7	-4	-2	i	5	.	.
Cc1cc(=O)oc2cc(NC(=O)C(C)Oc3ccc(F)cc3)ccc12 (centres undefined)	5	.	33*	-1	11	177*	144*
COc1ccc(/C=N\NC(=O)CCc2c(C)n[nH]c2C)c(OC)c1OC	-5	1	0	4	5	.	.
Nc1c2ccccc2nc2ccccc12	12	-2	63*	0	6	73*	48*
Cc1cc(=O)oc2cc(NC(=O)Cc3ccccc3)ccc12	5	-1	80*	0	2	+	185*
Cc1ccc(NS(=O)(=O)c2c(F)cc(F)c(Cl)c2F)cc1S(=O)(=O)N1CCOCC1	12	.	1	.	5	.	.
